High-throughput results: PubChem BioAssay, NMMLSC
MEKK3 PB1 HTS: MEKK3-MEK5 PB1 interaction, increase or decrease. Q99759. bead-based flow cytometry, Alexa488-MEK5 binding to MEKK3; actives lie on both sides; 0 = blocked by unlabeled MEK5, 100 = vehicle. binding response (% of control), % at 10 µM. 290,000 compounds, 1.4% hits. AID 1529;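 active means binding response more than 3 SD above or below the average of its plate-row segment, actives on both sides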;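 further: Alexa488 bead fluorescence after subtracting the streptavidin-only scavenger bead signal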
MEKK2wt PB1 HTS: raises or lowers MEK5 binding to wildtype human MEKK2 PB1 domain | Q9Y2U5 | bead flow cytometry, Alexa488-MEK5 binding to MEKK2 WT; actives lie on both sides | binding response (% of control), % at 10 µM | 290,000 compounds, 1.1% hits | AID 1531; in the data active means binding response below about 67% or above about 130%
GRK2 aptamer HTS: blocks RNA aptamer binding to human GRK2; 330,000 compounds, 0.59% hits; bead flow cytometry, FAM-aptamer displacement from GRK2; inhibition of aptamer binding, % at 10 µM;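 active means inhibition of aptamer binding above 40%, roughly 3 SD of noise, on plates passing a quality check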;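 further: median bead fluorescence of bound FAM aptamer so fluorescent compounds give negative values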
Target sequence (P25098 whole entry, looked up): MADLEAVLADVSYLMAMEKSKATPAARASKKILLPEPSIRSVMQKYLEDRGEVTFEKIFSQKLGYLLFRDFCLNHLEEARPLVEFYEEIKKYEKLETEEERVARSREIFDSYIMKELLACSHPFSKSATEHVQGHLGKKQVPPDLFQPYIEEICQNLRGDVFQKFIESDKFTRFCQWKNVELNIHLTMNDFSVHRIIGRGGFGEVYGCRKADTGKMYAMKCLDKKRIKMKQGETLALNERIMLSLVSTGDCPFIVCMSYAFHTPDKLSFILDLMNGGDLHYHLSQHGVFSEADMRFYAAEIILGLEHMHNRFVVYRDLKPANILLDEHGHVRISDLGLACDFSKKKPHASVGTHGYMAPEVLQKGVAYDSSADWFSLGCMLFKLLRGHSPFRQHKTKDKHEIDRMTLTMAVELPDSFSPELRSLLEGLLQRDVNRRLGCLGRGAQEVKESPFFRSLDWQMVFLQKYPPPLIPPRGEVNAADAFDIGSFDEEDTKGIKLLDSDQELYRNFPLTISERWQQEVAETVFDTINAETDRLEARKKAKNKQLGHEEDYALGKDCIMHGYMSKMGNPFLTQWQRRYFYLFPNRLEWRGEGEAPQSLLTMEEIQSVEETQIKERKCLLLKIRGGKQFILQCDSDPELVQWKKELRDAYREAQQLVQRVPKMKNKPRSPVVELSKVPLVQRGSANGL
MEKK2 mut-MEK5: signal of MEK5 binding to mutant human MEKK2 PB1 domain; bead flow cytometry, Alexa488-MEK5 binding to MEKK2 mutant; percent response, % at 10 µM; 290,000 compounds, 0.35% hits; AID 1530; in the data active means percent response above about 24%, passing the limit was not always enough
Numbers without * were called inactive; x = no result shown; + = active, no number; [ ] = remark or other dose. In the library only some 2.5% were active in any assay of this set; here they are far more common.

SMILES	MEKK3 PB1 HTS	MEKK2wt PB1 HTS	GRK2 aptamer HTS	MEKK2 mut-MEK5
CN(C)CCCN(C(=O)COc1ccccc1)c1nc2cc3c(cc2s1)OCO3	101	118	0	13
CN(CCCC[C@H](CNCc1ccc(-c2ccccc2)cc1)N1C[C@H](c2ccccc2)N(CCc2ccc(Cl)c(Cl)c2)C(=O)C1=O)Cc1ccc(-c2ccccc2)cc1	113	228*	x	78*
O=C(N/N=C/c1ccc(OC(=O)c2ccc(Br)cc2)cc1)c1ccncc1	66*[inhibitor]	61*[inhibitor]	0	-41
O=C(CN1C(=O)/C(=C/c2ccco2)SC1=S)NC1CCS(=O)(=O)C1 (stereo not drawn)	98	102	45*	4
CCN1CCN(CCCNC(=O)c2ccc(/C=C3/Sc4ccccc4N(Cc4ccccc4F)C3=O)cc2)CC1	102	177*	0	40
C=CCN(CC=C)C(=O)CN1C(=O)NC(Cc2c[nH]c3ccccc23)C1=O (stereo not drawn)	105	106	0	6
Cc1ccc2nc(N(CCCN(C)C)C(=O)c3ccc(S(=O)(=O)N4CCCCCC4)cc3)sc2c1	108	171*	0	28*
Cn1nnnc1SCC1=C(C(=O)O)N2C(=O)[C@@H](NC(=O)[C@H](O)c3ccccc3)[C@H]2SC1	87	97	52*	3
Cc1ccc(/C=C/C(=O)OCC(=O)Nc2cccc(S(=O)(=O)N(C)C)c2)o1	104	10*	0	11
COc1ccccc1NC(=O)CC1SC(=N)N(c2ccccc2)C1=O (stereo not drawn)	103	104	2	3
Cc1ccc(C(=O)N[C@H](C(=O)N2CCN(c3ccccc3F)CC2)C(C)C)cc1	97	98	0	2
Cc1nc2nc(SCC(=O)N3CCOCC3)nn2c(C)c1Cc1c(F)cccc1Cl	2.0*[inhibitor]	2.0*[inhibitor]	1	-15
O=C(CSc1nnc(Cc2cc(=O)[nH]c(=O)[nH]2)n1-c1ccc(Cl)cc1)NCC1CCCO1 (stereo not drawn)	101	8.0*	0	17
COc1cc(O)c(C(CCN2CCCCC2)c2cc(OC)c(OC)c(OC)c2)c(OC)c1 (stereo not drawn)	94	90	x	3
Oc1cccc(C(O)CNCc2ccc(-c3ccccc3)cc2)c1 (stereo not drawn)	105	128	0	2
O=C(c1ccc(CSc2nc3ccncc3[nH]2)cc1)N1CCN(c2cccc(Cl)c2)CC1	74	76	0	7
Cc1ccc(C(=O)c2oc3ccc(Cl)cc3c2NC(=O)CN2CCN(C)CC2)cc1	109	160*	0	14
CN(C)CCCN(C(=O)c1ccc(S(=O)(=O)N2CCc3ccccc32)cc1)c1nc2c(Cl)cccc2s1	109	257*	0	58*
Cc1nn2c(NCCCN(C)C)c3c(nc2c1-c1ccccc1)CCCC3	65	75	0	-13
O=C(COc1ccc2c(-c3ccccc3)cc(=O)oc2c1)NCc1cccs1	93	4.0*	0	5
CCOC(=O)C1=C(C)NC(SCC(=O)Nc2nc(C)cs2)=C(C#N)C1c1cccs1 (stereo not drawn)	x	x	51*	x
COc1cccc(C2CC(c3cccs3)=NN2S(C)(=O)=O)c1 (stereo not drawn)	100	3.0*	0	19
CC1(NC(=O)CC[N+](C)(C)CCO)CS(=O)(=O)CC1S(=O)(=O)[O-] (stereo not drawn)	98	99	47*	-1
Cc1cc(/C=C2/C(=O)NN(c3ccccc3)C2=O)c(C)n1-c1ccc(O)cc1	94	83	1	-2
CCOc1cccc2sc(N(CCCN(C)C)C(=O)c3ccc(S(=O)(=O)N4CCCCCC4)cc3)nc12	103	149*	0	23
SMILES	MEKK3 PB1 HTS	MEKK2wt PB1 HTS	GRK2 aptamer HTS	MEKK2 mut-MEK5
Cc1cccc(-c2n[nH]c(=S)n2/N=C/c2ccc(C)o2)c1	107	103	47*	0
Oc1ccc(N=C/C=C/c2cccc(Br)c2)cc1-c1nc2ccccc2s1	98	93	85*	-3
COc1ccc([N+](=O)[O-])cc1NC(=O)C1C2C=CC(C2)C1C(=O)O (stereo not drawn)	103	103	3	-2
OCCN1CCN(C(c2cccs2)c2ccc3cccnc3c2O)CC1 (stereo not drawn)	97	68*[inhibitor]	x	-11
CC(C)OC(=O)c1c2c(n3ccccc13)C(=O)c1ccccc1C2=O	94	35*[inhibitor]	24	-46
COc1ccc(C2(CNC(=O)/C=C\c3ccco3)CCCC2)cc1OC	100	97	48*	-7
CC(C)[C@H](NC(=O)N1c2ccccc2NC(=O)[C@@H]1C(C)C)C(=O)N[C@@H](Cc1c[nH]c2ccccc12)C(=O)O	101	109	1	5
Clc1ccc(Cl)c(OCCCCNCc2ccccc2)c1	98	125	0	3
CCOC(=O)c1cc(-c2ccccc2)sc1NC(=O)C(C)OC(=O)c1cccnc1Cl (stereo not drawn)	101	97	100*	0
NC(=O)c1ccccc1NC(=O)CN1CCN(Cc2ccc(Cl)cc2Cl)CC1	101	100	4	-2
CC1Sc2ccc(S(=O)(=O)CCC(=O)Nc3ccc(C(C)C)cc3)cc2NC1=O (stereo not drawn)	103	100	0	5
C=CCn1cc(/C=C/c2cc[n+](C)cc2)c2ccccc21	99	108	0	0
CN1C(=O)CSc2ccc(NC(=O)N3CCC(N4CCCCC4)CC3)cc21	102	-1.0*	0	15
Cc1nn(C)cc1C(N)=O	118	115	1	13
CN1/C(=C\C(=S)NC(=O)c2ccccc2Cl)C(C)(C)c2ccccc21	86	1.0*	0	0
CN(c1ccccc1)S(=O)(=O)c1cccc(NC(=O)COC(=O)C2CCCCC2)c1	108	111	0	22
CN(C)CCN(C(=O)c1ccc2ccccc2c1)c1nc2ccc(Br)cc2s1	106	144*	0	12
CCOC(=O)C(=NC(C)(C)C)NNc1cc(Cl)ccc1Cl	111	114	0	5
O=C1C2C3C=CC(CC3)C2C(=O)N1c1ccc(Cl)cc1Cl (stereo not drawn)	108	111	0	12
O=C(NCc1ccccn1)c1ccc(Cn2c(=S)[nH]c3ccc(Br)cc3c2=O)cc1	97	91	0	-7
CCS(=O)(=O)N1N=C(c2cccc(NS(C)(=O)=O)c2)CC1c1cccs1 (stereo not drawn)	13*[inhibitor]	x	7	24*
Cc1cc(C)n(-c2nc(NCCCN(C)C)c3c4c(sc3n2)CCCC4)n1	104	113	0	15
COc1cc(Cl)c(C)cc1NC(=O)c1ccccc1-n1cnnn1	x	x	0	x
CN(C(=O)c1c(Br)cnn1C)C12CC3CC(CC(C3)C1)C2	144*	109	x	0
CN(C(=O)CSc1nncc2ccccc12)c1ccccc1	x	x	0	x
O=C1OC2(c3ccccc31)c1cc(I)c(O)c(I)c1Oc1c2cc(I)c(O)c1I	x	x	76*	x
CCc1ccc(C(=O)NCc2ccc(Cl)cc2Cl)cc1	99	100	0	-2
CCN(CC)S(=O)(=O)c1ccc(OCC2CCCCO2)c([N+](=O)[O-])c1 (stereo not drawn)	97	94	0	-7
O=C(Nc1ccc(O)c(-c2nc3ccccc3s2)c1)c1cc(=O)c2ccccc2o1	79	79	90*	-2
O=C(O/N=C(\c1ccccc1)c1ccncc1)c1ccccc1F	104	-8.0*	0	4
